Assay results published in PubChem BioAssay AID449762 (Southern Research Specialized Biocontainment Screening …, 2010).
About 1,900 (0.58%) of roughly 330,000 compounds were called active. About 4% were inconclusive and are not listed. Only a sample is shown. Results with a measured potency or affinity are listed apart. A number with no mark means an inactive call. No stated cut-off is given here; in the data, inconclusive means inhibition above about 70% without an active follow-up result; inactive means below that.

Assay: M. tuberculosis growth inhibition, HTS (AID 449762);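 further: bacterial growth assessed after seven days of incubation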
Conditions: M. tuberculosis H37Rv growth inhibition, 7H9 media; at 25 µM; stronger effect = higher value
With `C/C(=N\Nc1nncc2ccccc12)c1ccc(O)cc1` the inhibition was 13.3%.
With `COc1ccc(CC(=O)Oc2ccccc2C)cc1` the inhibition was 10.5%.
For `CCN(CC)c1ccc(/C=N/NC(=O)c2ccc3nc[nH]c3c2)cc1`, the inhibition was 5.47%.
In the case of `CNC(=O)COc1coc(CN2CCN(c3ccccc3)CC2)cc1=O`, the inhibition is reported as -6.51%.
With `CC(NC(=O)/C(=C\c1cccc([N+](=O)[O-])c1)NC(=O)c1ccco1)C(=O)O` (stereo not given) the inhibition was 2.24%.
For `CCOC(=O)c1c(NC(=O)c2cc(-c3cccc(O)c3)on2)sc(C(C)=O)c1C`, the inhibition was 2.98%.
With `Cc1oc2c(CN3CCCC(C)C3)c(O)ccc2c(=O)c1-c1ccccc1` (stereo not given) the inhibition was 0.44%.
For `CC1CCCCN1Cc1c(O)ccc2c(=O)c(-c3nc4ccccc4s3)coc12` (stereo not given), the inhibition was 6.43%.
`Cc1cccc(-n2nnnc2SCC(=O)N(CC(C)C)c2c(N)n(CC(C)C)c(=O)[nH]c2=O)c1` gave an inhibition of 1.22%.
For `CC(C)Cc1nc2oc3c(Cl)ncnc3c2c2c1CCCC2`, the inhibition was 2.35%.
For `CC(C)Cc1nc2oc3c(NCC(C)O)ncnc3c2c2c1CCCC2` (stereo not given), the inhibition was 2.05%.
In the case of `CC(C)c1ccc(CCNC(=O)c2cccc(S(=O)(=O)N3CCN(C)CC3)c2)cc1`, the inhibition is reported as -4.06%.
With `O=C1CCN(CCc2ccccc2)CCN1[C@H](CSc1ccccc1)Cc1ccccc1` the inhibition was 13.6%.
`CCCN1CCC(=O)N([C@H](CSc2ccc(OC)cc2)Cc2ccccc2)CC1` gave an inhibition of 0.11%.
With `Cc1cc(C(=O)CSc2nc(N)cc(N)n2)c(C)n1CC1CCCO1` (stereo not given) the inhibition was -3.69%.
`CCn1c(=O)c2cc(C(=O)NC(C)C)sc2c2ccccc21` showed an inhibition of -0.74%.
Molecule `Cc1c(OCc2nn[nH]n2)ccc2c3c(c(=O)oc12)CCCC3` has an inhibition of -3.72%.
Molecule `COc1ccccc1OCC(=O)Nc1ccc(S(=O)(=O)N(C)c2ccccc2)cc1` has an inhibition of -13.2%.
Molecule `COc1ccccc1-c1cc(C(F)(F)F)nc(S(C)(=O)=O)n1` has an inhibition of 2.66%.
Molecule `COc1nc(-c2ccccc2)cc(C(F)(F)F)n1` has an inhibition of -3%.
Molecule `O=C(NC(=S)Nc1ccc(CN2CCOCC2)cc1)c1cc2ccccc2o1` has an inhibition of 68.5%.
For `COc1ccc(-n2c(-c3ccc(Br)cc3)n[nH]c2=S)cc1`, the inhibition was 7.43%.
Molecule `C=CCN(c1nc(C)cc(OC)n1)S(=O)(=O)c1ccccc1` has an inhibition of -6.07%.
For `CC(OC(=O)/C=C/c1ccc2ccccc2n1)C(=O)Nc1ccc(S(N)(=O)=O)cc1` (stereo not given), the inhibition was 11.9%.
`CC(OC(=O)/C=C/c1ccc2ccccc2n1)C(=O)N(C)c1ccccc1` (stereo not given) gave an inhibition of -4.67%.
In the case of `NC(=O)c1ccccc1OCC(=O)Nc1cccnc1Cl`, the inhibition is reported as 2.44%.
`CCCc1ccc(Oc2cc(N3CCOCC3)nc(-c3ccccc3)n2)cc1` gave an inhibition of 17.9%.
In the case of `O=C(O)c1cccc(N/N=C/c2cc(Br)cc(Br)c2O)c1`, the inhibition is reported as -15.9%.
With `CN(/N=C/c1cc(Br)cc(Br)c1O)c1ccccc1` the inhibition was 3.99%.
For `Cc1ccc(C(=O)Nc2ccccc2C(=O)N2CCCCC2C)cc1` (stereo not given), the inhibition was -0.75%.
`COCC(=O)Nc1ccc(N2CCOCC2)c(S(=O)(=O)Nc2ccccc2OC)c1` showed an inhibition of 1.36%.
With `CCCCCCn1c2c(c(=N)c3c1CCC3)CCC2` the inhibition was -4.99%.
With `CCCCn1c2c(c(=N)c3c1CCC3)CCC2` the inhibition was -1.93%.
With `Cc1ccc(OCC(=O)OCc2c(C)noc2C)cc1C` the inhibition was 3.24%.
With `Cc1noc(C)c1COC(=O)COc1ccc(C#N)cc1` the inhibition was 6.51%.
In the case of `COc1ccc(/C=C/C(=O)OCC(=O)NCC2CCCO2)cc1` (stereo not given), the inhibition is reported as 2.24%.
In the case of `O=C(COC(=O)/C=C/c1ccc(F)cc1)NCC1CCCO1` (stereo not given), the inhibition is reported as 6.52%.
`Cc1noc(C)c1CSc1nnc(-c2ccccc2)n1N` showed an inhibition of 6.07%.
`CCOC(=O)Nc1ccc(C)cc1Br` gave an inhibition of -1.99%.
`CCc1cc(C(=O)Nc2ccccc2)cs1` showed an inhibition of -4.05%.
In the case of `COc1ccc(NC(=O)c2nc[nH]c2C(=O)N(C)Cc2ccccc2)cc1`, the inhibition is reported as 9.08%.
In the case of `NC1=NC(=O)/C(=C/C=C/c2cccs2)S1`, the inhibition is reported as 18.7%.
For `COc1ccc(C(=O)Nc2c(N)nc(SCC(=O)NCC3CCCO3)[nH]c2=O)cc1` (stereo not given), the inhibition was 11.2%.
Molecule `CCN(CC)C(=O)c1sc2nc(-c3ccncc3)[nH]c(=O)c2c1C` has an inhibition of -4.66%.
With `CCN(CC)C(=O)c1sc2nc(Cc3ccccc3)[nH]c(=O)c2c1C` the inhibition was 4.02%.
Molecule `COc1ccc(-n2c(O)c(/C=C3\C=Nc4ccc(Br)cc43)c(=O)[nH]c2=O)c(OC)c1` has an inhibition of -3.48%.
In the case of `CCn1c(CSc2nnc(-c3ccc4c(c3)OCO4)o2)nc2cc(S(=O)(=O)N(C)C)ccc21`, the inhibition is reported as -2.02%.
Work on `O=C(c1cc(-c2cccc(Cl)c2)nc2ccccc12)N1CCCC1` yielded an inhibition of 4.01%.
For `COc1ccc(C2CC(c3c(-c4ccccc4)c4cc(Cl)ccc4[nH]c3=O)=NN2S(C)(=O)=O)cc1OC` (stereo not given), the inhibition was 7.95%.
Molecule `COc1ccc(OC)c(C2CC(c3c(-c4ccccc4)c4cc(Cl)ccc4[nH]c3=O)=NN2S(C)(=O)=O)c1` (stereo not given) has an inhibition of 44.4%.
For `O=C(NCc1cccnc1)c1noc2c1CCCC2`, the inhibition was -1.71%.
Work on `CCOC(=O)c1nsnc1NCCCl` yielded an inhibition of 4.35%.
Molecule `C/C(=N\Nc1ccc(S(=O)(=O)N2CCCCC2)cn1)c1ccc(O)cc1` has an inhibition of -0.43%.
Molecule `COc1cccc(/C(C)=N/Nc2ccc(S(=O)(=O)N3CCCCC3)cn2)c1` has an inhibition of -2.89%.
Work on `CC(=O)Nc1ccc(S(=O)(=O)Nc2ccccc2N2CCOCC2)cc1` yielded an inhibition of 5.3%.
Molecule `CCCN(CCC)CCCNC(=O)c1cn(CC)c2ccc(S(=O)(=O)N3CCOCC3)cc2c1=O` has an inhibition of 3.73%.
Work on `CCCCN(C)CCCNC(=O)c1cn(CC)c2ccc(S(=O)(=O)N3CCOCC3)cc2c1=O` yielded an inhibition of 3.29%.
Molecule `Cc1ccc(S(=O)(=O)n2nc(OC(=O)c3ccccc3F)cc2N)cc1` has an inhibition of 1.24%.
With `O=c1[nH]nnc2sc3c(c12)CCCC3` the inhibition was 1.62%.
Molecule `COc1cc(NS(=O)(=O)c2ccc(NC(=S)NC(=O)c3sc4ccccc4c3Cl)cc2)nc(OC)n1` has an inhibition of -0.21%.
In the case of `Cc1ccc(-c2csc(NC(=O)CN3CCC(C(N)=O)CC3)n2)cc1`, the inhibition is reported as 2.15%.
In the case of `COc1ccc(C(=O)C2CCN(CC(=O)Nc3ccc(C)cc3)CC2)cc1`, the inhibition is reported as 8.88%.
`Cc1ccc(-c2oc3ccccc3c(=O)c2O)cc1` showed an inhibition of 27.6%.
With `O=c1c(O)c(-c2ccc3c(c2)OCO3)oc2ccccc12` the inhibition was 35.4%.
`CCOC(=O)CNC(=O)CNC(=O)c1ccc(OCC(C)C)cc1` showed an inhibition of 22.7%.
For `CCOC(=O)c1sc2c(c1C)C(c1cccs1)C1=C(CCCC1=O)N2` (stereo not given), the inhibition was 11.9%.
In the case of `Cn1c(=O)c2c(nc(NCc3ccc4c(c3)OCO4)n2C)n(C)c1=O`, the inhibition is reported as -2.77%.
In the case of `COc1ccccc1CCNC(=O)C(=O)Nc1cc2c3c(c1)CC(=O)N3CCC2`, the inhibition is reported as 57.3%.
`O=C(CSc1nnc(CNC(=O)c2ccccc2)o1)c1ccc(Cl)cc1` showed an inhibition of 1.96%.
For `O=C(O)CCSc1ccccn1`, the inhibition was -6.45%.
Molecule `O=C(O)CSc1ccccn1` has an inhibition of 2.15%.
`COC(=O)CC1C(=O)NCCN1C(=O)c1ccc([N+](=O)[O-])cc1` (stereo not given) gave an inhibition of -0.41%.
For `O=S(=O)(Nc1ccc(Cl)cn1)c1ccc(F)cc1`, the inhibition was -1.48%.
`COc1cc2c(cc1NC(=O)COC(=O)[C@@H](NS(=O)(=O)c1ccccc1)C(C)C)oc1ccccc12` gave an inhibition of 6.17%.
`Clc1ccc(N2CCNCC2)nn1` gave an inhibition of -10.1%.
In the case of `COc1cc(NC(=O)c2c(-c3ccccc3Cl)noc2C)c2ncccc2c1`, the inhibition is reported as -6.92%.
Work on `Cc1onc(-c2ccccc2Cl)c1C(=O)Nc1cccc2cccnc12` yielded an inhibition of 14.3%.
`Cn1cc(S(=O)(=O)N2CCC3(CC2)OCCO3)c(=O)n(C)c1=O` showed an inhibition of -0.14%.
In the case of `CC1=C(C(=O)OCc2ccccc2)C(c2cccc(F)c2)NC(=O)N1` (stereo not given), the inhibition is reported as -8.13%.
`Cc1cccc(-n2ncc3c2CCCC3NC(=O)C2=CC(=O)CC(C)(C)O2)c1C` (stereo not given) gave an inhibition of -0.85%.
Work on `Cc1ccc(N(CC(=O)Nc2cc(C)cc(C)c2)S(=O)(=O)c2c(C)noc2C)cc1` yielded an inhibition of 6.89%.
Molecule `O=C(OCC(=O)C12CC3CC(CC(C3)C1)C2)c1ccccc1O` has an inhibition of 6.66%.
Work on `Cc1cc(C)cc(NC(=O)c2cccn2-c2ncc(C(F)(F)F)cc2Cl)c1` yielded an inhibition of 6.22%.
With `CN(C)C(=O)c1cccn1-c1ncc(C(F)(F)F)cc1Cl` the inhibition was -4.51%.
`NC(=O)CCNC(=O)c1ccc(Cl)cc1` gave an inhibition of -5.92%.
In the case of `Cc1ccc(NC(=O)CN2C(=O)C3CC=CCC3C2=O)cc1S(=O)(=O)N1CCOCC1` (stereo not given), the inhibition is reported as -2.53%.
`COC(=O)N/N=C(C)/C=C/c1ccccc1` gave an inhibition of -8.99%.
With `CC(/C=C/c1ccccc1)=N\NC(=S)NC(C)C` the inhibition was 28.1%.
`Cc1ncc(CSc2nnnn2-c2ccccc2)c(N)n1` showed an inhibition of 1.43%.
Work on `O=C(O)CCn1c(SCc2ccccc2)nc2ccccc21` yielded an inhibition of 2.64%.
With `O=C(O)Cn1c(SCc2ccccc2)nc2ccccc21` the inhibition was 2%.
For `COC(=O)C1=C(c2ccc(OC)c(OC)c2)C[C@@H]2CC[C@H]1N2C(=O)NC1Cc2ccccc2C1`, the inhibition was -10%.
`Cc1ccc(C(=O)Nc2ccccc2NC(=O)c2ccc(C)o2)o1` showed an inhibition of 7.31%.
For `Cc1cc(C(=O)CSc2nnc(N)s2)c(C)n1CCc1ccc(Cl)cc1`, the inhibition was 9.47%.
Work on `Cc1cc(C(=O)CSc2nnnn2C)c(C)n1CCc1ccc(Cl)cc1` yielded an inhibition of 4.63%.
